Potency data for 21 molecules are collected here from PubChem BioAssay (NCATS).

Inconclusive results are not listed. A number with no mark means an inactive call. Activity calls are given as the source filed them. The call rests on the fitted dose curve; in most records, active means well fitted curve in the direction sought with a large enough effect; inconclusive means small, poorly fitted or top-dose-only effect, or another doubt; inactive means no such curve, though single readings can be large; an effect the other way counts as inactive or inconclusive.

Assay [1] can be described thus: qHTS of pediatric cancer cell lines to identify multiple opportunities for drug repurposing: Confirmatory screen for Rh18 cells (AID 1347125). Further: nearly all actives have a fitted effect of over 55% in size. Further: potency means the concentration at half of the fitted maximal effect. A digest of the protocol: (§1)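 Cells (500-1,000/well) rested 5 h, then received compounds for 48 h; metabolically active cells were measured by CellTiter-Glo luminescence. Final concentrations spanned up to 46 µM (MIPE, 11-point) or 0.59 nM-46 µM (NPC, 8-point) in primary screens, 11-point in follow-ups.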

Assay [2] can be described thus: qHTS of pediatric cancer cell lines to identify multiple opportunities for drug repurposing: Confirmatory screen for Rh30 cells (AID 1347126). Further: nearly all actives have a fitted effect of over 55% in size. Further: potency means the concentration at half of the fitted maximal effect. A digest of the protocol: as §1
The subject of assay [3] is Zika virus NS2B-NS3 protease. The assay can be described thus: Primary screen GU AMC qHTS for Zika virus inhibitors (AID 1347154). Further: nearly all actives have a fitted effect of over 70% in size. A digest of the protocol:
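Fluorogenic AMC-substrate cleavage by noncovalent NS2B-NS3 protease complex (25 nM, pH 8.0 Tris buffer with Tween 20) followed for 15 minutes at room temperature (~20% conversion). Percent inhibition from ex340/em450 signal change, fitted by 4-parameter Hill equation.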
(In general: qHTS replaces the single test concentration by a dilution series.)

Assay [4] is described as follows: qHTS of pediatric cancer cell lines to identify multiple opportunities for drug repurposing: Confirmatory screen for OHS-50 cells (AID 1347128).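 Further: compound exposure lasted 48 h at 37 degrees C; nearly all actives have a fitted effect of over 55% in size.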 Further: potency means the concentration at half of the fitted maximal effect. A digest of the protocol:
as §1

A short description of assay [5]: qHTS of pediatric cancer cell lines to identify multiple opportunities for drug repurposing: Confirmatory screen for SK-N-SH cells (AID 1347129).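 Further: cells exposed to compound for 48 h before viability read; nearly all actives have a fitted effect of over 60% in size.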 Further: potency means the concentration at half of the fitted maximal effect. A digest of the protocol: as §1
Assay [6] can be described thus: qHTS of pediatric cancer cell lines to identify multiple opportunities for drug repurposing: Confirmatory screen for Saos-2 cells (AID 1347127). Further: potency means the concentration at half of the fitted maximal effect; nearly all actives have a fitted effect of over 60% in size. A digest of the protocol:
as §1

Consider `O=C(NC1CC1)c1cccc(-c2ccc3c(NC(=O)C4CC4)n[nH]c3c2)c1`, for which the Potency entry in assay [1], in assay [2] and in assay [3] was “inactive” in each case.
For the molecule `COc1cccc2c1C(=O)c1c(O)c3c(c(O)c1C2=O)C[C@@](O)(C(=O)CO)C[C@H]3O[C@H]1C[C@H](N)[C@H](O)[C@H](C)O1`, the Potency is 1.47 µM (active) in assay [1], 1.17 µM (active) in assay [2], 2.61 µM (active) in assay [4] and 0.59 µM (active) in assay [5]. Also, the Potency result in assay [3] was “inactive”.
For `Oc1cc(-c2nc(-c3ccccc3)[nH]c2-c2ccncc2)ccc1Cl`, the Potency is 18.5 µM (active) in assay [1], 1.31 µM (active) in assay [2] and 18.5 µM (active) in assay [4]. Besides, in assay [3], the Potency result was “inactive”.
In the case of `C[N+](C)([O-])CCNc1ccc(NCC[N+](C)(C)[O-])c2c1C(=O)c1c(O)ccc(O)c1C2=O`, the Potency entry in assay [1], in assay [2], in assay [5] and in assay [3] was “inactive” throughout.
As for `C[C@@]12C(=O)OC(=O)[C@@]1(C)C1CCC2O1`, the Potency in assay [1] is 2.93 µM (active); in assay [2], 3.29 µM (active); in assay [4] it was 4.65 µM (active); in assay [5] it was 5.9 µM (active). Also, the Potency entry in assay [3] is “inactive”.
The matching figures for `O=C(O)C[C@H](O)C[C@H](O)C=Cc1c(C2CC2)nc2ccccc2c1-c1ccc(F)cc1`: 3.69 µM (active), 2.33 µM (active), 10.4 µM (active), 1.32 µM (active) and “inactive”.
For `O=C(C=Cc1ccc(CN(CCO)CCc2c[nH]c3ccccc23)cc1)NO`, the Potency is 0.233 µM (active) in assay [1], 0.414 µM (active) in assay [2] and 0.118 µM (active) in assay [5]. The Potency entry in assay [3] is “inactive”.
`COC[C@H](NC(=O)c1cnc(C)s1)C(=O)N[C@@H](COC)C(=O)N[C@@H](Cc1ccccc1)C(=O)[C@@]1(C)CO1`: the Potency in assay [1] was 0.208 µM (active); in assay [2], 0.737 µM (active). Further, the Potency result in assay [3] is “inactive”.
As for `CCN(CC)CCNC(=O)c1c(C)[nH]c(C=C2C(=O)Nc3ccc(F)cc32)c1C`, the Potency in assay [1] is 26.9 µM (active); in assay [2], 12 µM (active); in assay [4] it was 10.7 µM (active); in assay [5], 9.59 µM (active). For the same molecule, the Potency entry in assay [3] is “inactive”.
Regarding `O=C(C=CC#Cc1cccc(NS(=O)(=O)c2ccccc2)c1)NO`, the Potency in assay [1] was 2.33 µM (active); in assay [2] it was 5.22 µM (active); in assay [4], 5.85 µM (active); in assay [5] it was 4.18 µM (active). In addition, in assay [3], the Potency result is “inactive”.
Regarding `COc1ccc2c(c1OC)C(=O)OC2[C@H]1c2c(cc3c(c2OC)OCO3)CCN1C` (stereo partly specified), the Potency result in assay [1], in assay [2], in assay [4], in assay [5] and in assay [3] was “inactive” each time.
With `CCS(=O)(=O)Nc1ccc2[nH]c(O)c(C(=Nc3ccc(CN4CCCCC4)cc3)c3ccccc3)c2c1`, the Potency in assay [1] was 4.65 µM (active); in assay [2] it was 1.65 µM (active); in assay [4] it was 5.22 µM (active); in assay [5], 0.332 µM (active). In addition, the Potency result in assay [3] was “inactive”.
With `CC(=O)SCC(Cc1ccccc1)C(=O)NCC(=O)OCc1ccccc1` (stereo unspecified), the Potency entry in assay [1], in assay [2], in assay [4], in assay [5] and in assay [3] was “inactive” in each case.
Regarding `COC(=O)C=CC(=O)OC`, the values for the Potency in assay [1] and in assay [2] were 14.7 µM (active) and 4.14 µM (active), respectively. The Potency entry in assay [4], in assay [5] and in assay [3] was “inactive” throughout.
With `C=CCNC1=C2C[C@@H](C)C[C@H](OC)[C@@H](O)[C@@H](C)C=C(C)[C@H](OC(N)=O)[C@@H](OC)C=CC=C(C)C(=O)NC(=CC1=O)C2=O`, the Potency in assay [1] was 0.585 µM (active); in assay [2] it was 4.14 µM (active); in assay [4] it was 11.7 µM (active); in assay [5], 1.87 µM (active). The Potency result in assay [3] is “inactive”.
The matching figures for `CS(=O)(=O)N1CCc2c(-c3cnc(N)nc3)nc(N3CCOCC3)nc21`: 1.85 µM (active), 1.47 µM (active), 2.93 µM (active), 2.64 µM (active) and “inactive”.
As for `CC(=O)ON=C1C(c2c(O)[nH]c3cc(Br)ccc23)=Nc2ccccc21`, the Potency in assay [1] was 13.1 µM (active); in assay [6], 13.1 µM (active); in assay [4] it was 14.7 µM (active); in assay [5] it was 23.5 µM (active). Moreover, the Potency result in assay [3] was “inactive”.
As for `Cc1nc(NC(=O)N2CCC[C@@H]2C(N)=O)sc1-c1ccnc(C(C)(C)C(F)(F)F)c1`, the results for the Potency in assay [1], in assay [2] and in assay [5] were 2.93 µM (active), 5.22 µM (active) and 11.8 µM (active), respectively. The Potency result in assay [3] is “inactive”.
As to `CN[C@H]1[C@@H](O)[C@@H]2O[C@@H]3O[C@H](C)CC(=O)[C@]3(O)O[C@@H]2[C@@H](NC)[C@H]1O`, the Potency entry in assay [1], in assay [2], in assay [4], in assay [5] and in assay [3] was “inactive” in each case.
As to `CC(C)N1[N]C(=C2C=c3cc(O)ccc3=N2)c2c(N)ncnc21`, the Potency was 6.57 µM (active) in assay [1], 1.65 µM (active) in assay [2] and 5.22 µM (active) in assay [4]. The Potency entry in assay [3] was “inactive”.
As for `CC(=O)NCC(=O)N1[C@H]2CC[C@H]1c1cc(Nc3ncc(C(F)(F)F)c(NC4CCC4)n3)ccc12`, the Potency is 2.93 µM (active) in assay [1], 3.69 µM (active) in assay [2], 2.61 µM (active) in assay [4] and 2.09 µM (active) in assay [5]. Also, the Potency result in assay [3] is “inactive”.
